The supplement of paper PMC13380429

Columns and labels:
[1] = test system: Vero E6 infected with SARS-CoV-2; test: morphology score (similarity to uninfected cells); higher = more like uninfected cells; settings: 24 h
[2] = test system: Vero E6 infected with SARS-CoV-2; test: SARS-CoV-2 infection rate relative to infected DMSO; higher = more infection, active = 60 or less; settings: 24 h

Row | Compound | morphology score [1] | SARS-CoV-2 infection rate [2]
1 | CN[C@@H](C)[C@H]1[C@H](O)C[C@@]2(C)[C@@H]3CC[C@H]4C(C)(C)[C@@H](NC)CC[C@@]45C[C@@]35CC[C@]12C [cyclovirobuxin-D] (10 µM) | 0.331 | 97% (inactive)
2 | COc1cc(-c2ccc(=O)[nH]n2)ccc1OC(F)F [zardaverine] (10 µM) | 0.289 | 83.5% (inactive)
3 | COc1ccc(Br)cc1S(=O)(=O)NC(=O)/C=C/c1ccccc1Cc1ccc2ccccc2c1 (10 µM) | 0.19 | 79.5% (inactive)
4 | Cn1c([N+](=O)[O-])cnc1COC(N)=O [ronidazole] (10 µM) | -0.00677 | 114% (inactive)
5 | CC(=O)N[C@H](Cc1ccc2ccccc2c1)C(=O)N[C@H](Cc1ccc(Cl)cc1)C(=O)N[C@H](Cc1cccnc1)C(=O)N[C@@H](CO)C(=O)N[C@@H](Cc1ccc(NC(=O)[C@@H]2CC(=O)NC(=O)N2)cc1)C(=O)N[C@H](Cc1ccc(NC(N)=O)cc1)C(=O)N[C@@H](CC(C)C)C(=O)N[C@@H](CCCCNC(C)C)C(=O)N1CCC[C@H]1C(=O)N[C@H](C)C(N)=O [degarelix] (10 µM) | -0.277 | 115% (inactive)
6 | CN(C)C(=S)SC(=S)N(C)C [tetramethylthiuram-monosulfide] (10 µM) | -0.225 | 116% (inactive)
7 | C[C@@H](O[C@H]1OCCN(Cc2n[nH]c(=O)[nH]2)[C@H]1c1ccc(F)cc1)c1cc(C(F)(F)F)cc(C(F)(F)F)c1 [aprepitant] (10 µM) | 0.0718 | 108% (inactive)
8 | Cc1cc(OI)c(C(C)C)cc1-c1cc(C(C)C)c(OI)cc1C [thymol-iodide] (10 µM) | -0.117 | 104% (inactive)
9 | CC1CC(OC(=O)C(O)c2ccccc2)CC(C)(C)N1C (stereo not given) [eucatropine] (10 µM) | -0.104 | 115% (inactive)
10 | Nc1nc2ccc(Cl)cc2c2nc(-c3ccco3)nn12 (10 µM) | 0.125 | 108% (inactive)
11 | O=C(CCCl)NCCc1ccccc1 [fenaclon] (10 µM) | 0.0663 | 102% (inactive)
12 | CC(C)C[C@H](NC(=O)[C@@H](COC(C)(C)C)NC(=O)[C@H](Cc1ccc(O)cc1)NC(=O)[C@H](CO)NC(=O)[C@H](Cc1c[nH]c2ccccc12)NC(=O)[C@H](Cc1cnc[nH]1)NC(=O)[C@@H]1CCC(=O)N1)C(=O)N[C@@H](CCCNC(=N)N)C(=O)N1CCC[C@H]1C(=O)NNC(N)=O [goserelin-acetate] (10 µM) | 0.0827 | 109% (inactive)
13 | COc1ccc(S(=O)(=O)N(C(C)=O)c2ccccc2/C=C/c2cc[n+]([O-])cc2)cc1 (10 µM) | -0.108 | 93.5% (inactive)
14 | COc1ccc(Nc2ccn(-c3ccccc3)n2)cc1 (10 µM) | 0.166 | 87.5% (inactive)
15 | CN1CCC(=C2c3ccccc3CC(=O)c3sccc32)CC1 [ketotifen] (10 µM) | 0.144 | 101% (inactive)
16 | N[C@@H](CCC(=O)N[C@@H](CS)C(=O)NCC(=O)O)C(=O)O [glutathione] (10 µM) | -0.0349 | 108% (inactive)
17 | CSc1cc2c(cc1C(F)(F)F)N(C(=O)Nc1cccnc1)CC2 (10 µM) | -0.166 | 112% (inactive)
18 | CCNC(=O)NS(=O)(=O)c1sc(CC(C)C)cc1-c1ccc(Cn2c(-c3ccccc3)nc(OC)c2C=O)cc1 (10 µM) | 0.159 | 97% (inactive)
19 | C=CC(N)CCC(=O)O (stereo not given) [vigabatrin] (10 µM) | 0.188 | 99.5% (inactive)
20 | CC[C@@H](C(=O)[C@@H](C)[C@@H](O)[C@H](C)[C@@H]1O[C@@H]([C@@H](CC)C(=O)O)CC[C@@H]1C)[C@H]1O[C@]2(C=C[C@@H](O)[C@]3(CC[C@@](C)([C@H]4CC[C@](O)(CC)[C@H](C)O4)O3)O2)[C@H](C)C[C@@H]1C [Salinomycin (Procoxacin)] (10 µM) | -0.00386 | 108% (inactive)
21 | c1cc2c(c(N3CCNCC3)c1)OCCO2 [eltoprazine] (10 µM) | 0.0367 | 94.5% (inactive)
22 | Cc1sc(C)c(C(=O)NC2(c3ccc(C(=O)O)cc3)CC2)c1Cc1ccc(C(F)(F)F)cc1 (10 µM) | 0.187 | 108% (inactive)
23 | CN1C[C@@H]2C[C@H]1CN2c1cc2c(cc1F)c(=O)c(C(=O)O)cn2C1CC1 [danofloxacin] (10 µM) | 0.319 | 100% (inactive)
24 | CCCCCn1cc(C(=O)NC23CC4CC(CC(C4)C2)C3)c(=O)c2cc(-c3ccccc3)ccc21 (10 µM) | 0.119 | 107% (inactive)
25 | CCCc1cc(=O)[nH]c(=S)[nH]1 [propylthiouracil] (10 µM) | 0.00376 | 104% (inactive)
26 | O=[N+]([O-])/C=C/c1ccc2c(c1)OCO2 [3,4-methylenedioxy-beta-nitrostyrene] (10 µM) | 0.58 | 41% (active)
27 | O=C(O)c1ccccc1Nc1cccc(C(F)(F)F)c1 [flufenamic-acid] (10 µM) | 0.156 | 99.5% (inactive)
28 | Cc1c(S(=O)(=O)O)oc2c1C(=O)C(=O)c1c-2ccc2c1CCCC2(C)C [sodium-tanshinone-II-A-sulfonate] (10 µM) | 0.0001 | 110% (inactive)

Row | Compound | morphology score [1] | SARS-CoV-2 infection rate [2]
29 | COc1ccccc1CN[C@H]1CCCN[C@H]1c1ccccc1 (10 µM) | 0.24 | 86% (inactive)
30 | CN1CC[C@@]2(C)c3cc(O)ccc3N(C)[C@@H]12 [eseroline-(-)] (10 µM) | 0.137 | 97% (inactive)
31 | O=C(NCc1ccccc1)c1csc(Nc2ccncn2)n1 [thiazovivin] (0.833333 µM) | 0.654 | 99% (inactive)
32 | COC(=O)C1=CO[C@@H](O[C@@H]2O[C@H](CO)[C@@H](O)[C@H](O)[C@H]2O)[C@@H]2C(CO)=CC[C@H]12 [geniposide] (10 µM) | -0.322 | 116% (inactive)
33 | CN(C(=O)c1c(O)c2ccccc2n(C)c1=O)c1ccccc1 [roquinimex] (10 µM) | 0.211 | 94.5% (inactive)
34 | Nc1c(S(=O)(=O)O)cc(Nc2cccc3ccccc23)c2c1C(=O)c1ccccc1C2=O (10 µM) | 0.145 | 112% (inactive)
35 | CN(C)CCN(Cc1cccs1)c1ccccn1 [methapyrilene] (10 µM) | -0.165 | 113% (inactive)
36 | CNC1CC(N)C(O)C(OC2OC(CO)C(O)C3OC4(OC(C(N)CO)C(O)C(O)C4O)OC23)C1O (stereo not given) [Hygromycin B] (10 µM) | 0.0213 | 86.5% (inactive)
37 | CC1(C)OC[C@@H](COC(=O)CCc2ccc(OC[C@@H](O)CNCCNC(=O)N3CCOCC3)cc2)O1 [landiolol] (10 µM) | -0.108 | 113% (inactive)
38 | CCC1=C[C@@H]2CN(C1)Cc1c([nH]c3ccccc13)[C@@](C(=O)OC)(c1cc3c(cc1OC)N(C)[C@H]1[C@@](O)(C(=O)OC)[C@H](OC(C)=O)[C@]4(CC)C=CCN5CC[C@]31[C@@H]54)C2 [vinorelbine] (10 µM) | -0.193 | 115% (inactive)
39 | C[C@H](Nc1cc(NS(=O)(=O)N2CCC2)nc(SCc2cccc(F)c2F)n1)[C@@H](O)CO (10 µM) | 0.112 | 99% (inactive)
40 | CC(C)Oc1ccc(Cc2ccc(NC3=NCCN3)cc2)cc1 (10 µM) | 0.0823 | 100% (inactive)
41 | Cc1ccnc(NC(=O)C(C)c2cccc(C(=O)c3ccccc3)c2)c1 (stereo not given) [piketoprofen] (10 µM) | -0.109 | 107% (inactive)
42 | NCCCCN(Cc1nc2ccccc2[nH]1)[C@H]1CCCc2cccnc21 (10 µM) | 0.0412 | 102% (inactive)
43 | CC(C)(C)NC(=O)[C@@H](c1cccnc1)N(C(=O)c1ccco1)c1ccc(C(C)(C)C)cc1 (10 µM) | 0.333 | 83% (inactive)
44 | COc1cc(CCc2cc(NC(=O)c3ccc(N4CC(C)NC(C)C4)cc3)n[nH]2)cc(OC)c1 (stereo not given) (10 µM) | 0.373 | 79.5% (inactive)
45 | O=C(NCCCN1CCOCC1)c1cnn2c(-c3ccccc3)cc(-c3ccccc3)nc12 [reversan] (10 µM) | 0.226 | 98% (inactive)
46 | CN(C)CCOC(c1ccccc1)c1ccccc1.Cn1c(=O)c2[nH]c(Cl)nc2n(C)c1=O [dimenhydrinate] (10 µM) | -0.0688 | 110% (inactive)
47 | COC(=O)[C@H](CC(C)C)NC(=O)[C@@H](N)CC(C)C [leucylleucine-methyl-ester] (10 µM) | 0.113 | 99.5% (inactive)
48 | CN1C(C(=O)Nc2ccccn2)=C(O)c2sc(Cl)cc2S1(=O)=O [lornoxicam] (10 µM) | 0.00915 | 97% (inactive)
49 | Cc1ncc(NC(=O)c2ccc(CN3CCN(C)CC3)c(C(F)(F)F)c2)cc1Nc1nccc(-c2cccnc2)n1 [flumatinib] (10 µM) | 0.306 | 25.5% (active)
50 | CN(CCOc1ccc(C[C@H](Nc2ccccc2C(=O)c2ccccc2)C(=O)O)cc1)c1ccccn1 (10 µM) | 0.317 | 70% (inactive)
51 | C/C=C1\NC(=O)[C@H]2CSSCC/C=C/[C@H](CC(=O)N[C@H](C(C)C)C(=O)N2)OC(=O)[C@H](C(C)C)NC1=O [romidepsin] (10 µM) | -0.211 | 114% (inactive)
52 | COC1(C[S@@+]([O-])c2ccccc2)CCN(CCc2c[nH]c3ccc(F)cc23)CC1 (10 µM) | -0.00604 | 102% (inactive)
53 | O=C(O)Cc1ccc(OCc2ccccc2)c(Cl)c1 [benzofenac] (10 µM) | -0.114 | 106% (inactive)
54 | FCc1ccc(OCCOc2ccc(Cl)cc2Cl)c(Cl)n1 (10 µM) | -0.0669 | 116% (inactive)
55 | O=C(/C=C/c1ccccc1)NCCO [brolitene] (10 µM) | 0.199 | 93.5% (inactive)
